Experimental data from PubChem BioAssay (NCI).
“And” between values parts separate entries of the source, which are not always exact repeats. Equal entries are not always repeated. This is part of a sample that, as a whole, favours compounds with a hit. Of some 83,000 tested, about 20% had one in any assay.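 Each cell line was grown in a 96-well plate and treated with one concentration of compound for 48 hours. Values below 10 were considered active.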 The source made the active and inactive calls.

Tests used:
Experiment in all cases: NCI-60 one-dose screen, 48 h (100 = growth as untreated, 0 = no growth, -100 = all killed)
Conditions in all cases: 10 µM unless noted
[1] = system: NCI-H23 lung
[2] = system: NCI-H226 lung
[3] = system: NCI-H322M lung
[4] = system: HOP-62 NSCLC
[5] = system: NCI-H460 lung
[6] = system: NCI-H522 lung
[7] = system: A549/ATCC NSCLC
[8] = system: 786-0 renal
[9] = system: COLO 205 colon
[10] = system: DU-145 prostate
[11] = system: K-562 leukemia
[12] = system: MALME-3M melanoma
[13] = system: MDA-MB-231 breast
[14] = system: RXF 393 renal
[15] = system: SF-268 CNS
[16] = system: SF-295 CNS
[17] = system: SF-539 CNS
[18] = system: UACC-257 melanoma
[19] = system: M14 melanoma
[20] = system: HOP-92 NSCLC

Measured: growth

N=C(N=C(N)N)N1CCOCC1
inactive: [1] 103% and 90.8% | [2] 99.3% and 98.3% | [3] 95.4% and 112% | [4] 94.7% and 106% | [5] 99.8% and 102% | [6] 94.7% and 107% | [7] 103% and 94.2% | [8] 104% and 95.6% | [9] 104% and 107% | [10] 102% and 106% | [11] 106% and 112% | [12] 90.6% and 108% | [13] 104% and 99.2% | [14] 111% | [15] 104% and 102% | [16] 110% and 96.9% | [17] 105% and 95.9% | [18] 107% and 104% | [19] 91.1% and 97.2%

O=P(O)(O)OC1C(OP(=O)(O)O)C(OP(=O)(O)O)C(OP(=O)(O)O)C(OP(=O)(O)O)C1OP(=O)(O)O.[Cu+2] (stereo not drawn)
inactive: [1] 93.3% | [2] 98.8% | [3] 106% | [4] 114% | [5] 84.2% | [20] 106% | [7] 64.1% | [8] 114% | [9] 111% | [10] 104% | [11] 94.7% | [12] 93.4% | [13] 80.7% | [14] 125% | [15] 125% | [16] 91% | [17] 72% | [18] 80.2% | [19] 102%

O=C(c1ccc(Cl)cc1)C1C(c2ccccc2)C1[N+](=O)[O-] (stereo not drawn)
inactive: [1] 84.6% | [2] 97.2% | [3] 89.8% | [4] 98% | [5] 104% | [20] 80.9% | [7] 98.6% | [8] 98.8% | [9] 111% | [10] 105% | [11] 92.7% | [12] 104% | [13] 91.2% | [14] 106% | [15] 98.1% | [16] 103% | [17] 103% | [18] 105% | [19] 102%

COC(=O)c1cc(C(=O)OC)cc([N+](=O)[O-])c1
inactive: [1] 105% | [2] 108% | [3] 117% | [4] 94.8% | [5] 113% | [20] 105% | [7] 87.7% | [8] 92.9% | [9] 101% | [10] 113% | [11] 99.7% | [12] 113% | [13] 112% | [14] 118% | [15] 108% | [16] 111% | [17] 97.4% | [18] 82.7% | [19] 106%

COC(=O)C(Cc1cn(C(C)=O)c2ccccc12)P(=O)(OC)OC (stereo not drawn)
inactive: [1] 98.5% | [2] 91.5% | [3] 101% | [4] 93.3% | [5] 98.1% | [20] 98.8% | [7] 106% | [8] 105% | [9] 105% | [10] 109% | [11] 102% | [12] 96.1% | [13] 97.9% | [14] 116% | [15] 96.3% | [16] 97.1% | [17] 97.3% | [18] 110% | [19] 91.9%

CCCCNC(=O)c1ccccc1C
inactive: [1] 90.4% | [2] 94.4% | [3] 89.4% | [4] 91.1% | [5] 105% | [20] 96.3% | [7] 100% | [8] 92.9% | [9] 98.3% | [10] 104% | [11] 103% | [12] 87.4% | [13] 103% | [14] 94.8% | [15] 101% | [16] 94.6% | [17] 107% | [18] 100% | [19] 90.4%

O=C1CCC(=O)N1CC1CC2CCC1C2 (stereo not drawn)
inactive: [1] 92.7% and 102% | [2] 95.9% and 92.2% | [3] 104% and 80.5% | [4] 96.2% and 86.7% | [5] 107% and 102% | [20] 99.9% and 101% | [7] 111% and 99.1% | [8] 98.5% and 97.6% | [9] 117% and 92.5% | [10] 127% and 98.7% | [11] 71.2% and 94.1% | [12] 98.1% and 87.7% | [13] 98.8% | [14] 105% and 106% | [15] 100% and 95.2% | [16] 83.4% and 90.2% | [17] 101% and 87.8% | [18] 104% and 83.5% | [19] 103% and 95.6%

CCOC(=O)C1=CC(=O)CC(C)(C)O1
inactive: [1] 104% and 107% | [2] 114% and 95.3% | [3] 99.2% and 125% | [4] 109% and 107% | [5] 107% and 109% | [20] 93.5% and 97.1% | [7] 119% and 81.9% | [8] 110% and 116% | [10] 123% and 110% | [11] 42% and 104% | [12] 112% and 110% | [13] 114% and 106% | [14] 118% and 114% | [15] 108% and 103% | [16] 125% and 114% | [17] 110% and 109% | [18] 106% and 95.7% | [19] 99.6% and 112%

Cc1ccc(C(=O)c2ccc(C)cc2)cc1
inactive: [1] 95.9% and 98.3% | [2] 92.4% and 94.6% | [3] 97.2% and 94.3% | [4] 92.5% and 98.4% | [5] 101% and 105% | [20] 59.2% and 73.7% | [7] 87.9% and 101% | [8] 90.7% and 99.6% | [10] 102% and 103% | [11] 103% and 110% | [12] 108% and 93.2% | [13] 103% and 106% | [14] 88% and 95.8% | [15] 94.8% and 98% | [16] 94.4% and 103% | [17] 85.3% and 97.6% | [18] 92.6% and 114% | [19] 101%

N#Cc1ccc(/C=C/C(=O)c2ccccc2)cc1
active: [11] -35.8% and 6.11%
inactive: [1] 100% and 95.2% | [2] 105% and 107% | [3] 93.2% and 98.2% | [4] 96.6% and 110% | [5] 78.7% and 106% | [20] 73.1% and 85.7% | [7] 88.2% and 98.7% | [8] 102% | [9] 81.6% and 113% | [10] 80.8% and 102% | [12] 89.2% and 110% | [13] 103% | [15] 101% | [16] 93.7% and 118% | [17] 103% and 110% | [18] 80% and 114%

NCCCCCC(=O)O
inactive: [1] 97.6% and 104% and 92.2% | [2] 101% [middle of 4 runs] | [4] 99.7% and 105% and 97.7% | [20] 97.2% and 90.1% | [7] 94.1% and 100% and 99.7% | [8] 107% [middle of 4 runs] | [9] 114% and 104% and 95.2% | [10] 124% [middle of 4 runs] | [11] 112% [middle of 4 runs] | [13] 112% and 105% and 109% | [14] 110% and 113% and 127% | [16] 104% [middle of 4 runs] | [17] 101% [middle of 4 runs] | [18] 102% and 96.4% and 105% | [19] 106% [middle of 4 runs]

O=C(OCc1ccccc1)c1ccccc1
inactive: [1] 107% and 90.2% | [2] 97.9% and 93.9% | [3] 115% and 106% | [4] 94.9% and 90.5% | [5] 109% and 108% | [20] 89.6% | [7] 95.3% and 86.6% | [8] 95.1% and 96.5% | [9] 101% | [10] 118% and 101% | [11] 104% | [12] 109% and 102% | [13] 88.2% and 102% | [14] 91.4% | [15] 114% and 99.1% | [16] 108% and 103% | [17] 107% and 94.9% | [18] 95.6% and 85% | [19] 104% and 91%

COc1cc(NCCCCCCCNC(C)C)c2nccc(C)c2c1
54.8% (inactive) and 7.58% (active): [11]
inactive: [1] 81.4% and 77.1% | [2] 90.9% and 75.7% | [3] 87% and 68.5% | [4] 73.6% and 72.1% | [5] 85.5% and 57.2% | [20] 39.3% and 75.6% | [7] 95.1% and 90.6% | [8] 82.5% and 82.1% | [10] 102% and 91.4% | [12] 94.6% and 42.1% | [13] 68% and 62.9% | [14] 81.4% and 107% | [15] 93.2% and 82.1% | [16] 71.8% | [17] 91.5% and 73.1% | [18] 107% and 89.7%
53.8% (inactive) and -5.98% (active): [9]
